# Source: PubChem BioAssay (National Center for Advancing Translational Sciences (NCATS))
# Most compounds without a hit are left out; they make up all but 18% or so of the library.
# DT40 TDP1 no CPT – qHTS for Inhibitors of human tyrosyl-DNA phosphodiesterase 1 (TDP1): qHTS in cells in absence of CPT; DT40 Tdp1-/- hTDP1 cells, no CPT, ATP luminescence, 48 h; Potency, µM (titrated, usually from 46.2 µM), for the others: at the highest dose activity change, negative = growth inhibition, hits mostly inhibitors; hit rate 15% among 420,000; further: nearly all actives have a fitted effect of over 55% in size
#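 A cellular qHTS used chicken DT40 cells lacking endogenous Tdp1 but carrying stably transfected human TDP1. Compounds were applied without camptothecin, and cell growth kinetics were judged by ATP-dependent luminescence after ≥48 hr.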
# PLK1 PBD inh – blocks phosphopeptide binding to human PLK1 polo-box domain. Plk1 PBD binding of FITC phosphopeptide, fluorescence polarization. Potency, µM, for the others: max response, negative = inhibition, usual class: inhibitors. P53350. hit rate 2.8% among 360,000; further: series mostly up to about 57 µM; nearly all actives have a fitted effect of over 65% in size
# TDP1 inh – TDP1 (human) enzyme inhibition; Q9NUW8; recombinant TDP1, AlphaScreen DNA substrate cleavage; Potency, µM (doses to about 130 µM), without a hit: at the top dose activity change, negative = inhibition, hits mostly inhibitors; hit rate 0.28% among 350,000; AID 485290; further: nearly all actives have a fitted effect of over 40% in size
#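 Here, a 5' biotin and 3' phosphotyrosine-FITC DNA oligonucleotide reports Tdp1 activity: intact substrate bridges AlphaScreen beads, while cleavage leaves a 3' phosphate and drops signal. All incubations at room temperature.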
# DT40 TDP1 CPT – growth inhibition of DT40 Tdp1-/-;hTDP1 cells with camptothecin (screen for TDP1 inhibitors); hit rate 12% among 420,000; chicken DT40 Tdp1-/-;hTDP1 cells + 20 nM CPT, ATP luminescence, 48 h; Potency, µM (doses to about 46.2 µM), without a hit: top-dose activity change, negative = growth inhibition, actives largely listed as inhibitors; further: nearly all actives have a fitted effect of over 55% in size
#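 Cell growth measured by CellTiter-Glo luminescence after a minimum 48 h, 37 C compound exposure with 20 nM CPT in Tdp1-knockout DT40 cells stably expressing hTDP1, seeded 400/well; qHTS titration format.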
# GCN5L2 inh – blocks human GCN5L2 histone acetyltransferase | Q92830 | GCN5L2 HAT assay, ThioGlo1 CoA-SH fluorescence | Potency, µM (titrated, usually from 58.9 µM), for the others: top-dose activity change, negative = inhibition, actives largely listed as inhibitors | hit rate 0.21% among 390,000 | AID 504327
#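 Titration-based screen in which CoA formation is detected via maleimide probe ThioGlo1 (50uM) turning fluorescent on thiol reaction; substrates H3(1-25) 75uM and acetyl-CoA 70uM, GCN5L2 20nM, 20 min incubation at room temperature.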
# VDR inh – inhibitors of human vitamin D receptor; AID 504847; VDR-SRC2-3 peptide fluorescence polarization, 2 h; Potency, µM, for inactives: max response, negative = inhibition, most hits filed as inhibitors; hit rate 0.93% among 400,000
#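 Fluorescence polarization assay of small-molecule disruption of VDR binding to coregulator peptide SRC2-3. Compounds and controls pin-transferred, then read after 2 h incubation at ambient room temperature.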
# * = called active by the depositor; u = inconclusive; x = no result given; [ ] = remark or other dose. The call rests on the fitted dose curve; in most records, active means well fitted curve in the direction sought with a large enough effect; inconclusive means small, poorly fitted or top-dose-only effect, or another doubt; inactive means no such curve, though single readings can be large; an effect the other way counts as inactive or inconclusive. On the % scale 0 is the no-effect control and ±100 the full control effect; potency means the concentration at half of the fitted maximal effect.
SMILES,DT40 TDP1 no CPT,PLK1 PBD inh,TDP1 inh,DT40 TDP1 CPT,GCN5L2 inh,VDR inh
COc1ccccc1OCC(=O)Nc1cc(S(=O)(=O)N2CCOCC2)ccc1N1CCCCC1,15µM*,24µM*,2%,18µM*,-6%,-24%
O=C(CCCSc1ccccc1)Nc1nc(-c2ccccn2)cs1,16µM*,21µM*,9%,29µM*,-9%,u
O=C(c1ccc(CS(=O)Cc2ccc(Cl)cc2)o1)N1CCN(c2ccccn2)CC1 (stereo unspecified),u,-3%,6%,u,5%,14%
Cc1ccc2nc(CSc3nnc(NC(=O)COc4ccccc4F)s3)cc(=O)n2c1,0%,x,3%,7%,-11%,5%
CCOC(=O)C1=C[C@@H](C2CCCCC2)N(S(=O)(=O)c2ccc([N+](=O)[O-])cc2)[C@H]1c1ccccc1,u,1%,x,21µM*,x,x
CC(C)C[C@@H]1O[C@H](CCc2ccccc2)Cc2[nH][nH]c(=O)c21,u,-11%,x,u,x,x
C=CCC[C@@H](Cc1ccc(F)cc1)C(=O)OC[C@@H](Cc1c[nH]c2ccccc12)NC(=O)[C@@H](CC=C)CC(=O)NCCO,u,-10%,5%,u,-6%,-6%
Cc1cccc(C)c1NC(=O)COc1ccc2c(C)c(Cc3ccccc3)c(=O)oc2c1,12µM*,-9%,5%,u,-7%,-11%
COc1cc(C(c2sc3nc(C)nn3c2O)N2CCc3ccccc3C2)cc(OC)c1OC (stereo unspecified),10µM*,-11%,1%,23µM*,-10%,6%
COc1cccc(CSc2nc3n(n2)C(c2cccs2)C(C(=O)Nc2ccccc2C)=C(C)N3)c1 (stereo unspecified),13µM*,x,-3%,21µM*,4%,0%
COc1ccc(-c2onc3ccc(C(=O)/C=C/N(C)C)cc23)cc1,21µM*,-11%,x,13µM*,-14%,-11%
Cc1cccc(-c2noc(CN(C(=O)c3ccccc3Cl)C(C)C)n2)c1,u,x,6%,u,-13%,1%
COc1ccc(OC)c(-c2cc(C(=O)Nc3cccc(Cl)c3C)no2)c1,-28%,x,-2%,-16%,1%,15%
O=C(COC(=O)c1ccc[n+]([O-])c1)Nc1ccccc1OC(F)F,-16%,-1%,0%,-22%,2%,-1%
CCc1cccc2c(C(=O)COC(=O)/C=C/c3ccc(O)c(OC)c3)c[nH]c12,18µM*,-5%,-13%,u,-11%,6%
O=S(=O)(c1cccc(Cl)c1)c1nnn2c1nc(NCc1ccc3c(c1)OCO3)c1sccc12,23µM*,x,5%,u,-7%,3%
Cc1c(N=Cc2ccco2)c(=O)n(-c2ccccc2)n1C,-6%,-4%,6%,-8%,-7%,-1%
COc1cc(/C=N/n2c(COc3ccccc3)n[nH]c2=S)cc(Br)c1O,u,-24%,x,1%,-4%,-15%
O=C(Cn1sc2ccccc2c1=O)NC12CC3CC(CC(C3)C1)C2,1.8µM*,3µM*,12%,1.5µM*,14µM*,u
O=C(NCCN1Cc2ccccc2OC(c2ccccc2F)C1)c1cncs1 (stereo unspecified),u,x,x,-2%[9.04 µM],x,x
Cc1cccn2c(=O)cc(CSc3nnc(NC(=O)C(C)C)s3)nc12,-14%,x,3%,-4%,-6%,4%
CCOC(=O)c1ccc(NC(=O)CC2C(=O)N(c3ccccc3)C(=O)N2Cc2ccc(C)cc2)cc1 (stereo unspecified),23µM*,x,6%,u,-6%,-10%
CSc1ccccc1NC(=O)CCS(=O)(=O)c1nc(-c2ccc3c(c2)OCO3)cc(C(F)(F)F)n1,18µM*,x,6%,8.2µM*,-5%,u
CCCCCCN(C(=O)CCCCCN1C(=O)NC(c2ccc(-c3ccccc3)cc2)C(C(=O)OCc2ccccc2)=C1C)C(C(=O)NCCCC)c1ccc(-c2ccccc2)cc1 (stereo unspecified),x,x,5%,x,2%,x
CC(=O)N1c2ccccc2C(=O)C1N1CCN(c2ccccc2)CC1 (stereo unspecified),u,x,0%,u,-16%,2%
CON(c1nc(Cl)nc(N(C)C)n1)S(=O)(=O)c1ccccc1Cl,u,-9%,3%,5%,2%,3%
CCc1cc2c(COC(=O)c3c(C)noc3C)cc(=O)oc2cc1O,10µM*,-16%,-8%,u,-3%,-31%
